Screen size: about 5,500 compounds; about 2,000 (36%) were called active. Another 18% or so got no clear call; they are omitted. The list shows a part of the results. A number with no mark means an inactive call. Cut-off read from the data, not from the text of the source: active = normalized growth mostly below about 0.91 (no sharp cut-off); inconclusive = no clear call, values can overlap the other calls; inactive = mostly above about 0.92.
Experiment: chemical genetic growth profiling, strain panel (AID 1159580);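 note: tested at 20 µM; growth read once vehicle control cultures reached saturation at 30 °C; 1 = growth at the plate median or of vehicle wells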
Details: growth OD

**Q.** With `Nc1nc2c(ncn2C2C[C@H](O)[C@@H](CO)O2)c(=O)[nH]1` (stereo partly specified) as the compound, how does the normalized growth (S. cerevisiae deletion strains, locus YAL013W, strain DEP1, stronger effect = lower value) read?
**A.** 0.995

**Q.** What about the normalized growth (S. cerevisiae deletion strains, locus YBR021W, strain FUR4, stronger effect = lower value) of the same compound?
**A.** 1

**Q.** And the normalized growth (S. cerevisiae deletion strains, locus YBR229C, strain ROT2, stronger effect = lower value)?
**A.** 0.997

**Q.** What about the normalized growth (S. cerevisiae deletion strains, locus YCL029C, strain bik1, stronger effect = lower value) of the same compound?
**A.** 0.573 (active)

**Q.** And the normalized growth (S. cerevisiae deletion strains, locus YDL035C, strain GPR1, stronger effect = lower value)?
**A.** 1.02

**Q.** And the normalized growth (S. cerevisiae deletion strains, locus YDL074C, strain BRE1, stronger effect = lower value)?
**A.** 1.02

**Q.** And the normalized growth (S. cerevisiae deletion strains, locus YDL101C, strain DUN1, stronger effect = lower value)?
**A.** 1

**Q.** And the normalized growth (S. cerevisiae deletion strains, locus YDL134C, strain PPH21, stronger effect = lower value)?
**A.** 1.01

**Q.** What about the normalized growth (S. cerevisiae deletion strains, locus YDL185W, strain tfp1, stronger effect = lower value) of the same compound?
**A.** 0.999

**Q.** What about the normalized growth (S. cerevisiae deletion strains, locus YDL192W, strain arf1, stronger effect = lower value) of the same compound?
**A.** 0.179 (active)

**Q.** What about the normalized growth (S. cerevisiae deletion strains, locus YDR101C, strain arx1, stronger effect = lower value) of the same compound?
**A.** 0.447 (active)

**Q.** And the normalized growth (S. cerevisiae deletion strains, locus YDR150W, strain NUM1, stronger effect = lower value)?
**A.** 1.02

**Q.** What about the normalized growth (S. cerevisiae deletion strains, locus YDR162C, strain NBP2, stronger effect = lower value) of the same compound?
**A.** 1

**Q.** And the normalized growth (S. cerevisiae deletion strains, locus YDR318W, strain mcm21, stronger effect = lower value)?
**A.** 0.322 (active)

**Q.** And the normalized growth (S. cerevisiae deletion strains, locus YDR388W, stronger effect = lower value)?
**A.** 0.162 (active)

**Q.** What about the normalized growth (S. cerevisiae deletion strains, locus YDR502C, strain sam2, stronger effect = lower value) of the same compound?
**A.** 0.359 (active)

**Q.** And the normalized growth (S. cerevisiae deletion strains, locus YEL061C, strain CIN8, stronger effect = lower value)?
**A.** 0.979

**Q.** What about the normalized growth (S. cerevisiae deletion strains, locus YER110C, stronger effect = lower value) of the same compound?
**A.** 0.627 (active)

**Q.** And the normalized growth (S. cerevisiae deletion strains, locus YER155C, strain BEM2, stronger effect = lower value)?
**A.** 0.994

**Q.** And the normalized growth (S. cerevisiae deletion strains, locus YER167W, strain BCK2, stronger effect = lower value)?
**A.** 1.01

**Q.** And the normalized growth (S. cerevisiae deletion strains, locus YGL078C, strain dbp3, stronger effect = lower value)?
**A.** 1

**Q.** What about the normalized growth (S. cerevisiae deletion strains, locus YGL086W, strain mad1, stronger effect = lower value) of the same compound?
**A.** 0.357 (active)

**Q.** What about the normalized growth (S. cerevisiae deletion strains, locus YGL248W, strain PDE1, stronger effect = lower value) of the same compound?
**A.** 0.996

**Q.** What about the normalized growth (S. cerevisiae deletion strains, locus YGR078C, strain PAC10, stronger effect = lower value) of the same compound?
**A.** 1

**Q.** And the normalized growth (S. cerevisiae deletion strains, locus YGR135W, strain pre9, stronger effect = lower value)?
**A.** 0.328 (active)

**Q.** And the normalized growth (S. cerevisiae deletion strains, locus YGR229C, strain SMI1, stronger effect = lower value)?
**A.** 1.01

**Q.** What about the normalized growth (S. cerevisiae deletion strains, locus YGR252W, strain gcn5, stronger effect = lower value) of the same compound?
**A.** 0.352 (active)

**Q.** What about the normalized growth (S. cerevisiae deletion strains, locus YHR030C, strain SLT2, stronger effect = lower value) of the same compound?
**A.** 1.01

**Q.** What about the normalized growth (S. cerevisiae deletion strains, locus YHR079C, strain IRE1 (second series), stronger effect = lower value) of the same compound?
**A.** 0.446 (active)

**Q.** And the normalized growth (S. cerevisiae deletion strains, locus YHR094C, strain hxt1, stronger effect = lower value)?
**A.** 0.456 (active)

**Q.** What about the normalized growth (S. cerevisiae deletion strains, locus YHR129C, strain ARP1, stronger effect = lower value) of the same compound?
**A.** 1

**Q.** And the normalized growth (S. cerevisiae deletion strains, locus YHR200W, strain rpn10, stronger effect = lower value)?
**A.** 0.357 (active)

**Q.** What about the normalized growth (S. cerevisiae deletion strains, locus YIL066C, strain RNR3, stronger effect = lower value) of the same compound?
**A.** 1.03

**Q.** And the normalized growth (S. cerevisiae deletion strains, locus YIL073C, strain SPO22, stronger effect = lower value)?
**A.** 1.1

**Q.** And the normalized growth (S. cerevisiae deletion strains, locus YIL125W, strain kgd1, stronger effect = lower value)?
**A.** 1.01

**Q.** What about the normalized growth (S. cerevisiae deletion strains, locus YIR030C, strain dcg1, stronger effect = lower value) of the same compound?
**A.** 0.46 (active)

**Q.** And the normalized growth (S. cerevisiae deletion strains, locus YJL095W, strain BCK1, stronger effect = lower value)?
**A.** 1

**Q.** And the normalized growth (S. cerevisiae deletion strains, locus YJL134W, strain LCB3, stronger effect = lower value)?
**A.** 1

**Q.** What about the normalized growth (S. cerevisiae deletion strains, locus YJL168C, strain set2, stronger effect = lower value) of the same compound?
**A.** 0.527 (active)

**Q.** And the normalized growth (S. cerevisiae deletion strains, locus YJL187C, strain SWE1 (second series), stronger effect = lower value)?
**A.** 1.01

**Q.** And the normalized growth (S. cerevisiae deletion strains, locus YJR043C, strain POL32, stronger effect = lower value)?
**A.** 1

**Q.** What about the normalized growth (S. cerevisiae deletion strains, locus YJR075W, strain HOC1, stronger effect = lower value) of the same compound?
**A.** 0.992

**Q.** What about the normalized growth (S. cerevisiae deletion strains, locus YKL009W, strain mrt4, stronger effect = lower value) of the same compound?
**A.** 1.02

**Q.** And the normalized growth (S. cerevisiae deletion strains, locus YKL068W, stronger effect = lower value)?
**A.** 1.01

**Q.** What about the normalized growth (S. cerevisiae deletion strains, locus YKL085W, strain MDH1 (second series), stronger effect = lower value) of the same compound?
**A.** 1.01

**Q.** What about the normalized growth (S. cerevisiae deletion strains, locus YKL085W, strain MDH1, stronger effect = lower value) of the same compound?
**A.** 1.01

**Q.** What about the normalized growth (S. cerevisiae deletion strains, locus YKL190W, strain CNB1, stronger effect = lower value) of the same compound?
**A.** 1

**Q.** And the normalized growth (S. cerevisiae deletion strains, locus YKR001C, strain vps1, stronger effect = lower value)?
**A.** 0.189 (active)

**Q.** What about the normalized growth (S. cerevisiae deletion strains, locus YLR039C, strain RIC1, stronger effect = lower value) of the same compound?
**A.** 1.02

**Q.** And the normalized growth (S. cerevisiae deletion strains, locus YLR058C, strain SHM2, stronger effect = lower value)?
**A.** 1

**Q.** What about the normalized growth (S. cerevisiae deletion strains, locus YLR102C, strain apc9, stronger effect = lower value) of the same compound?
**A.** 0.543 (active)

**Q.** What about the normalized growth (S. cerevisiae deletion strains, locus YLR262C, strain YPT6, stronger effect = lower value) of the same compound?
**A.** 1.08

**Q.** And the normalized growth (S. cerevisiae deletion strains, locus YLR268W, strain sec22, stronger effect = lower value)?
**A.** 0.406 (active)

**Q.** And the normalized growth (S. cerevisiae deletion strains, locus YLR330W, strain CHS5, stronger effect = lower value)?
**A.** 0.995

**Q.** And the normalized growth (S. cerevisiae deletion strains, locus YLR342W, strain FKS1 (second series), stronger effect = lower value)?
**A.** 1.04

**Q.** What about the normalized growth (S. cerevisiae deletion strains, locus YLR371W, strain rom2, stronger effect = lower value) of the same compound?
**A.** 0.391 (active)

**Q.** What about the normalized growth (S. cerevisiae deletion strains, locus YLR418C, strain cdc73, stronger effect = lower value) of the same compound?
**A.** 0.261 (active)

**Q.** And the normalized growth (S. cerevisiae deletion strains, locus YML016C, strain PPZ1, stronger effect = lower value)?
**A.** 1.01

**Q.** And the normalized growth (S. cerevisiae deletion strains, locus YML032C, strain rad52, stronger effect = lower value)?
**A.** 0.408 (active)

**Q.** And the normalized growth (S. cerevisiae deletion strains, locus YML124C, strain tub3, stronger effect = lower value)?
**A.** 0.554 (active)

**Q.** And the normalized growth (S. cerevisiae deletion strains, locus YMR078C, strain ctf18, stronger effect = lower value)?
**A.** 0.852 (active)

**Q.** What about the normalized growth (S. cerevisiae deletion strains, locus YMR223W, strain ubp8, stronger effect = lower value) of the same compound?
**A.** 0.315 (active)

**Q.** And the normalized growth (S. cerevisiae deletion strains, locus YMR263W, strain SAP30, stronger effect = lower value)?
**A.** 1.01

**Q.** And the normalized growth (S. cerevisiae deletion strains, locus YMR307W, strain GAS1, stronger effect = lower value)?
**A.** 1.01

**Q.** What about the normalized growth (S. cerevisiae deletion strains, locus YNL067W, strain RPL9B, stronger effect = lower value) of the same compound?
**A.** 1.01

**Q.** What about the normalized growth (S. cerevisiae deletion strains, locus YNL128W, strain TEP1, stronger effect = lower value) of the same compound?
**A.** 1

**Q.** And the normalized growth (S. cerevisiae deletion strains, locus YNL153C, strain GIM3, stronger effect = lower value)?
**A.** 1.01

**Q.** And the normalized growth (S. cerevisiae deletion strains, locus YNL233W, strain BNI4, stronger effect = lower value)?
**A.** 1

**Q.** What about the normalized growth (S. cerevisiae deletion strains, locus YNL250W, strain rad50, stronger effect = lower value) of the same compound?
**A.** 1.02

**Q.** What about the normalized growth (S. cerevisiae deletion strains, locus YNL271C, strain bni1, stronger effect = lower value) of the same compound?
**A.** 1.02

**Q.** What about the normalized growth (S. cerevisiae deletion strains, locus YNL298W, strain CLA4, stronger effect = lower value) of the same compound?
**A.** 1.03

**Q.** And the normalized growth (S. cerevisiae deletion strains, locus YNL307C, strain MCK1, stronger effect = lower value)?
**A.** 0.222 (active)

**Q.** What about the normalized growth (S. cerevisiae deletion strains, locus YNL322C, strain KRE1, stronger effect = lower value) of the same compound?
**A.** 1

**Q.** And the normalized growth (S. cerevisiae deletion strains, locus YNR052C, strain pop2, stronger effect = lower value)?
**A.** 0.137 (active)

**Q.** And the normalized growth (S. cerevisiae deletion strains, locus YOL006C, strain TOP1, stronger effect = lower value)?
**A.** 1.04

**Q.** What about the normalized growth (S. cerevisiae deletion strains, locus YOL012C, strain htz1) of the same compound?
**A.** 2.5 [resistant] (active)

**Q.** And the normalized growth (S. cerevisiae deletion strains, locus YOL147C, strain pex11, stronger effect = lower value)?
**A.** 0.451 (active)

**Q.** And the normalized growth (S. cerevisiae deletion strains, locus YOR061W, strain CKA2, stronger effect = lower value)?
**A.** 0.998

**Q.** And the normalized growth (S. cerevisiae deletion strains, locus YOR069W, strain VPS5, stronger effect = lower value)?
**A.** 1

**Q.** And the normalized growth (S. cerevisiae deletion strains, locus YOR136W, strain idh2, stronger effect = lower value)?
**A.** 0.531 (active)

**Q.** What about the normalized growth (S. cerevisiae deletion strains, locus YOR144C, strain elg1, stronger effect = lower value) of the same compound?
**A.** 0.619 (active)

**Q.** And the normalized growth (S. cerevisiae deletion strains, locus YOR184W, strain ser1, stronger effect = lower value)?
**A.** 1.02

**Q.** And the normalized growth (S. cerevisiae deletion strains, locus YOR316C, strain cot1, stronger effect = lower value)?
**A.** 0.416 (active)

**Q.** What about the normalized growth (S. cerevisiae deletion strains, locus YPL055C, strain LGE1, stronger effect = lower value) of the same compound?
**A.** 0.976

**Q.** What about the normalized growth (S. cerevisiae deletion strains, locus YPL241C, strain CIN2, stronger effect = lower value) of the same compound?
**A.** 0.98

**Q.** And the normalized growth (S. cerevisiae deletion strains, locus YPR119W, strain clb2, stronger effect = lower value)?
**A.** 0.645 (active)

**Q.** What about the normalized growth (S. cerevisiae deletion strains, locus YPR141C, strain kar3, stronger effect = lower value) of the same compound?
**A.** 1.02

**Q.** And the normalized growth (S. cerevisiae deletion strains, locus YPR163C, strain tif3, stronger effect = lower value)?
**A.** 0.37 (active)

**Q.** And the normalized growth (S. cerevisiae deletion strains, locus YPR167C, strain met16, stronger effect = lower value)?
**A.** 0.33 (active)

**Q.** What about the normalized growth (S. cerevisiae deletion strains, strain wtn01, stronger effect = lower value) of the same compound?
**A.** 0.229 (active)

**Q.** And the normalized growth (S. cerevisiae strains, strain wild type, stronger effect = lower value)?
**A.** 0.984

From PubChem BioAssay AID1159580 (chemical genetic matrix, 2015)
